# Apoferritin bind: binds horse apoferritin like a general anesthetic; apoferritin/1-aminoanthracene competitive binding, fluorescence; Potency, µM (highest dose often 77.5 µM), for inactives: at the top dose activity change, negative = displacement, actives largely listed as inhibitors; hit rate 0.074% among 350,000; AID 485281; active = well fitted inhibition curve with a large enough effect; inconclusive = small, poorly fitted or top-dose-only effect; inactive = no such curve, though single readings can be large or run the other way; also: potency is read from the fitted curve at half-maximal effect; % is scaled to controls: 0 for no effect and ±100 for the full control effect; nearly all actives have a fitted effect of over 20% in size
# Target sequence (P02791 2-175 limits assumed): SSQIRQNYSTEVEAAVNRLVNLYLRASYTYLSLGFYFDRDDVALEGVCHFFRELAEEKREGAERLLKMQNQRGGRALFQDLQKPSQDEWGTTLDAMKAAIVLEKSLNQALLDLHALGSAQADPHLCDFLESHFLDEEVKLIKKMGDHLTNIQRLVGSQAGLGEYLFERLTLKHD
#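 Steps: apoferritin (10 uM) was premixed with half-saturated 1-AMA in PBS, compounds were pin-transferred, plates stood 10 min at room temperature, fluorescence was read at 380/535 nm, and curves were fitted with a Hill equation.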
# D2 ag-1: human D2 receptor agonism in beta-arrestin assay. AID 624465. activation, % (no concentration beside the values). hit rate 0.084% among 360,000. DiscoveRx PathHunter D2 beta-arrestin, luminescence, 90 min; 100% = 57 uM dopamine signal; in the data active = activation above about 40%; inconclusive = between about 15% and that limit
# Target sequence (P14416 whole entry, looked up): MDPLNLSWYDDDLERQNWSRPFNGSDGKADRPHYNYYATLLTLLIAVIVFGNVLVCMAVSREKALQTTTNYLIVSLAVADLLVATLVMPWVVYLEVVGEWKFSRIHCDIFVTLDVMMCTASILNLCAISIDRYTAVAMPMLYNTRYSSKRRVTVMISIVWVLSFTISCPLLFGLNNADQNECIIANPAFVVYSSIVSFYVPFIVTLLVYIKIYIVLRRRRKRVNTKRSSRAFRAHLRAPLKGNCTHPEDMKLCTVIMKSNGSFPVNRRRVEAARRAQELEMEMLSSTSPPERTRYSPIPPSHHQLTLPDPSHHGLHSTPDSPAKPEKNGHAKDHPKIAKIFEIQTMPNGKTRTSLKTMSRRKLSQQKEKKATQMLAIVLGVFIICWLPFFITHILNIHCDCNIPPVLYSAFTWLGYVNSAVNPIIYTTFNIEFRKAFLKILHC
#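 DiscoveRx PathHunter D2 beta-arrestin cells (2,100/well) attached overnight, then compound-stimulated 90 min at 37 C in HBSS/10 mM HEPES/0.1% Tween-20 buffer; beta-galactosidase complementation read by luminescence after 1 h at ambient temperature. Dopamine 57 uM final (EC100) as control.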
# D2 ag-2: D2 dopamine receptor (human) agonism. P14416. HEK293 T-REx D2 cells, calcium flux agonist mode. activation, % at 2 µM. hit rate 0.53% among 340,000. AID 485358;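 active = activation over 3 SD above normal in the single-dose calcium agonist read, cut at about 30% in these data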; also: 0% is about no effect
#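 Agonism is scored from calcium flux in a force-coupled, inducible HEK293 cell line expressing D2, read kinetically for 180 s after compound addition against dopamine controls.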
# D2 PAM-1: potentiates the human D2 dopamine receptor allosterically; P14416; DiscoveRx D2 beta-arrestin cells, luminescence, 90 min; 100% = 57 uM dopamine signal; potentiation, % (concentration not given with the values); hit rate 0.23% among 360,000; AID 624464; in the data active = potentiation above about 50%; inconclusive = mostly about 30% to 49%
#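 PathHunter D2 cells, attached overnight at 37 deg C, received compound in DMSO plus dopamine at EC20 (50 nM final) for 90 min at 37 deg C. Beta-arrestin recruitment was read as luminescence after 1 h with detection reagent at ambient temperature.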
# D2 antag: D2 dopamine receptor (human) antagonism; P14416; HEK293 TREx D2 cells, calcium flux, dopamine EC80; inhibition, % at 10 µM; hit rate 2% among 340,000; in the data active = inhibition above about 30%; inactive = below that, where a call was filed; also: 0% is about no effect
#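 Cells plated overnight at 30 C with tetracycline; no-wash calcium dye, 30–90 min RT; 10 s baseline; compound pinned; 180 s read; EC80 dopamine added; another 180 s read.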
# D2 PAM-2: D2 dopamine receptor (human) potentiation; P14416; HEK293 T-REx D2, calcium flux, EC20 dopamine potentiation; potentiation, % at 10 µM; hit rate 0.34% among 340,000;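 active = potentiation over 3 SD above the plate norm, cut at about 30% in these data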; also: 0% is about no effect
#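 Potentiation of an EC20 dopamine calcium response is measured in a force-coupled, tetracycline-inducible Hek293 Trex D2 line. Compound-only kinetic reads over 180 s flag agonists before dopamine addition.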
# Active calls of the source: *; ? = inconclusive; . = no result given; [ ] = another dose, or the depositor's remark. Shown are actives, neighbours in structure and some others; about 2.5% of the full set was active somewhere.
SMILES,Apoferritin bind,D2 ag-1,D2 ag-2,D2 PAM-1,D2 antag,D2 PAM-2
Cc1nc(Nc2ccc(S(N)(=O)=O)cc2)sc1-c1ccccc1,-21.5%,-3.2,0.4,-3.8,15.9,9.9
c1coc(CNC2CCCCC2)c1,1.1%,-3.4,-0.8,-1.6,-13.2,32.3*
CCN(CC)CCSc1nnc2c3cc(F)ccc3n(Cc3ccccc3)c2n1,-9.4%,0.3,-1.8,-18.3,-26.6,-17.8
COc1ccccc1N1CCN(CC(O)COCCOc2ccc(Br)cc2)CC1 (stereo unspecified),-1.9%,-1.5,9.5,-33.1,78.5*,-25.4
O=C(NCC(=O)N1CCN(Cc2ccccc2)CC1)c1cccs1,.,7.4,.,-1.2,.,.
O=C(Nc1cc(C(F)(F)F)ccc1Cl)C1CCN(c2nnc(-n3cccc3)s2)CC1,-4.4%,0.4,0.3,-22.3,62.3*,-17.8
Cc1ccc(N2C(=O)C(NC(=O)c3ccccc3F)(C(F)(F)F)C3=C2CC(C)(C)CC3=O)cc1 (stereo unspecified),-4.2%,-3.5,0.3,-17.2,-0.1,2.0
Cc1ccc(-c2nnn(CC(=O)NCCc3ccc4c(c3)OCO4)n2)cc1,0.4%,-0.6,2.2,-1.5,30.9*,-1.1
c1ccc(-c2ncnc3nc4n(c23)CCC4)cc1,-7.4%,-0.4,0.2,-4.0,33.7*,-1.8
O=C1c2ccccc2-c2onc3ccc(N4CCCC4)c1c23,?,3.8,19.5,-1.1,12.7,-17.9
Cc1cc2c(cc1S(=O)(=O)NCc1ccc(N(C)C)cc1)OCC(=O)N2,-7.0%,-0.4,1.7,-3.3,-5.2,-7.3
Fc1cccc(-c2cc3nc4c(c(N5CCC6(CC5)OCCO6)n3n2)CCCC4)c1,-6.1%,-4.5,-2.0,1.1,4.7,32.2*
CC(C)(C)c1ccc(OC(=O)N2CCOCC2)cc1,?,2.8,-0.2,-3.3,31.9*,-4.9
COc1cccc(CNC(=O)C2=Cc3cccc(OC)c3OC2)c1,-8.5%,3.1,-0.7,5.0,10.5,0.4
C=CCN(CC=C)S(=O)(=O)c1ccc(NC(=S)NC(=O)c2ccc(-c3ccccc3)cc2)cc1,?,-3.0,-0.2,-43.6,-6.7,0.4
O=C(/C(=N/O)c1ccccc1)c1ccccc1,.,-7.1,.,-8.0,.,.
COc1cc(N)ccc1NC(=O)c1cccs1,3.6%,8.7,0.1,78.8*,11.4,8.6
C=CCN(C(=O)CNC(=O)c1ccco1)C(C(=O)NC1CCCCC1)c1ccccc1F (stereo unspecified),0.4%,-3.8,0.0,-6.8,-7.4,38.3*
CCn1c(SCC(=O)Nc2ccc(C(=O)OC)cc2)nc2cccnc21,-1.0%,-2.1,-0.8,-10.8,-1.1,35.3*
Cc1ccccc1OCC(O)Cn1c(=N)n(CCN2CCOCC2)c2ccccc21 (stereo unspecified),-7.4%,-2.5,-2.0,-12.2,-14.0,40.1*
Cc1ccc(Cl)cc1N1CCN(CC(O)COCc2ccco2)CC1 (stereo unspecified),6.8%,-0.4,-2.0,-35.1,97.4*,-24.1
Cc1cc(-c2ccc(C)c(S(=O)(=O)NCCCN3CCCCCC3)c2)on1,-5.3%,-4.8,-2.0,-37.7,33.7*,-10.8
O=C(NC1CCSC1=O)c1cccc(C(=O)NC2CCSC2=O)c1 (stereo unspecified),-20.5%,-2.0,0.7,-22.5,42.0*,-4.3
Fc1cc(Br)cc(F)c1NC(=S)N1CCOCC1,6.8%,-3.0,-2.2,-9.9,-0.9,-2.5
CC(C)NC[C@H](O)c1ccc(O)c(O)c1,5.6%[29.3 µM],-3.9,4.9,-5.2,12.0,8.8
SMILES,Apoferritin bind,D2 ag-1,D2 ag-2,D2 PAM-1,D2 antag,D2 PAM-2
CCOC(=O)c1c(C)oc2c1c(CN1CCN(C(=O)OCC)CC1)c(O)c1ccccc12,-18.5%,?,0.7,74.9*,4.5,-2.6
CCOC(=O)c1cc2sc(C)cc2n1CC(=O)N1CCN(C(=O)c2ccco2)CC1,-10.4%,-0.4,0.1,-8.4,-1.7,-3.7
CCOP(=O)(OCC)C(Nc1cccc(C(F)(F)F)c1)c1ccc(C)cc1 (stereo unspecified),-16.4%,-2.1,36.6*,-8.9,-10.2,-17.0
O=C1NC(=Nc2ccc(Cl)cc2)/C(=C/c2ccco2)S1,3.3%,-1.0,-0.1,-25.4,59.2*,-21.7
Cc1ccc(NC(=O)C2CC(=O)NC(N3CCCCC3)=N2)cc1Cl (stereo unspecified),7.8%,-3.4,-0.6,-28.0,70.9*,-18.9
Clc1cccc(Cl)c1C1Nc2cccc3cccc(c23)N1,?,13.3,-0.1,0.4,11.1,-0.1
CCOC(=O)C1CCN(c2c(NCCN3CCN(c4ccccc4)CC3)c(=O)c2=O)CC1,-4.1%,-4.4,36.8*,-6.7,-7.1,-18.5
Cc1ccc(S(=O)(=O)N(C)C)cc1NC(=O)c1ccc(OC(F)(F)F)cc1,5.0%,-7.0,-1.3,-10.7,4.9,-27.1
COc1ccc(C(C#N)(CCC#N)CCC#N)cc1OC,5.3%,-1.7,1.6,-19.6,79.5*,-23.6
CC(C)C1CC(c2csc(N)n2)CCO1 (stereo unspecified),?,10.9,1.3,-12.2,0.2,18.9
CCn1cnc2c1c(=O)n(Cc1nnc3n1-c1ccccc1SC3)c(=O)n2Cc1ccccc1,4.6%,-4.4,1.5,-0.2,5.1,34.4*
CCOC(=O)C1(C)CCN1C(=O)c1cccc(Cl)c1 (stereo unspecified),.,42.5*,.,4.3,.,.
O=C(O)CCSc1nc2ccccc2s1,3.4%,-1.2,2.4,0.3,5.2,8.4
O=C(CN1CCN(Cc2ccc(Cl)cc2)C1=O)NCCCN1CCN(c2ccc(F)cc2)CC1,-14.6%,3.2,-1.3,-14.4,-14.1,-23.5
C/C(=N\OC(=O)Nc1ccc(Cl)cc1)c1ccc(F)c(F)c1,-13.9%,10.9,-1.1,-16.7,41.1*,-26.2
COc1ccc(NC(=O)CSc2[nH]c(=O)cc(C)c2C#N)cc1OC,0.8%,-1.0,-0.5,0.2,34.3*,10.7
CCOc1ccc(C(=O)Nc2ccc(OCc3cc(=O)n4cccc(C)c4n3)cc2)cc1,2.6%,.,1.4,.,.,9.2
Oc1ccc(N=Cc2ccc(O)c(O)c2)cc1,-6.1%,?,0.1,82.6*,-18.8,12.8
O=C(CC(=O)Nc1ccc(F)cc1F)Nc1ccc(F)cc1F,0.9%,-0.9,-1.7,-4.6,22.7,-6.4
Cc1sc2nc(-c3cccnc3)[nH]c(=O)c2c1-c1ccccc1,-8.0%,2.7,2.9,-4.4,2.0,6.1

# High-throughput results deposited in PubChem by National Center for Advancing Translational Sciences (NCATS).
